Source: PubChem BioAssay (EPA / NIEHS)
Several values for one entry are separate records, joined by “and”; a condition that tells them apart may be missing. Equal values may be shown once. Some structures have more than one record in an assay (separate samples or runs), and their calls can disagree. Activity calls are given as the source filed them. How the source made its calls: active means hit-call score of the fitted dose curve at least 0.9, where 1 is the maximum; inactive means score below 0.9.

Legend:
Settings in all cases: primary human HUVEC with PBMC; actives raise or lower the signal
[1] = BSK_LPS_PGE2: BioMAP Diversity Plus: LPS Assay for Prostaglandin E2 (PGE2) Biomarker Activity (AID 2283082);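 on AC50: secreted prostaglandin E2 measured by ELISA in LPS-stimulated co-culture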
Summary of the method: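 HUVEC plus human PBMC co-culture stimulated with LPS; secreted PGE2 quantified by ELISA 24 h after chemical dosing. Activity fitted bidirectionally against DMSO baseline; parallel SRB staining (0.1% SRB after 10% TCA fixation, 560 nm) flags overt cytotoxicity.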

[2] = read-out: Macrophage colony-stimulating factor (MCSF), CSF1 (gene 1435); test: BSK_LPS_MCSF: BioMAP Diversity Plus: LPS Assay for Macrophage colony-stimulating factor (MCSF) Biomarker Activity (AID 2283083)
Summary of the method: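 Bidirectional fitting against DMSO was applied to M-CSF levels read by ELISA at 24 h post-dose. The system pairs human umbilical vein endothelium with peripheral blood mononuclear cells; parallel SRB staining tracked cytotoxicity.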

[3] = read-out: Tissue Factor, F3 (gene 2152); test: BSK_LPS_TissueFactor: BioMAP Diversity Plus: LPS Assay for Tissue Factor Biomarker Activity (AID 2283084)
Summary of the method: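 Compound was added to an endothelial cell/PBMC co-culture, and after 24 h tissue factor (CD142) was read by ELISA. Gain or loss of signal was fitted against a DMSO baseline, and parallel SRB staining (560 nm) tracked overt cytotoxicity.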

[4] = read-out: Tumor necrosis factor (Homo sapiens) (UniProt P01375); test: BSK_LPS_TNFa: BioMAP Diversity Plus: LPS Assay for Tumour Necrosis Factor alpha (TNFa) Biomarker Activity (AID 2283085)
Summary of the method: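 Human umbilical vein endothelial cells co-cultured with PBMC and stimulated with LPS. TNFa was measured by ELISA 24 h after chemical dosing, fitted bidirectionally relative to DMSO.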

[5] = read-out: Vascular cell adhesion molecule 1 (VCAM1), VCAM1 (gene 7412); test: BSK_LPS_VCAM1: BioMAP Diversity Plus: LPS Assay for Vascular cell adhesion molecule 1 (VCAM1) Biomarker Activity (AID 2283086)
Summary of the method: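 Human umbilical vein endothelial cells co-cultured with PBMC and stimulated with LPS; VCAM-1 measured by ELISA 24 h after dosing. Bidirectional curve fitting against DMSO baseline; cytotoxicity tracked in parallel by SRB total-protein staining.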

CD38, CD38 (gene 952) = test: BSK_SAg_CD38: BioMAP Diversity Plus: SAg Assay for CD38 Biomarker Activity (AID 2283087)
Summary of the method: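 Human HUVEC plus PBMC co-culture stimulated with superantigen; CD38 measured by ELISA 24 h after chemical dosing. Fluorescence read-out, bidirectional fit against DMSO; cytotoxicity tracked in parallel by SRB and Alamar Blue.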

CD40, CD40 (gene 958) = test: BSK_SAg_CD40: BioMAP Diversity Plus: SAg Assay for CD40 Biomarker Activity (AID 2283088)
Summary of the method: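 CD40 is measured by fluorescence ELISA in an endothelial/PBMC primary human co-culture at 24 h post-dose. Fitting is bidirectional, DMSO baseline. Parallel SRB staining (560 nm) flags cytotoxicity.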

CD69, CD69 (gene 969) = test: BSK_SAg_CD69: BioMAP Diversity Plus: SAg Assay for CD69 Biomarker Activity (AID 2283089);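 on AC50: cell surface CD69 protein quantified by ELISA with fluorescence detection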
Summary of the method: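 Endothelial/PBMC co-culture; chemical added; 24 h incubation; CD69 ELISA with fluorescence detection; bidirectional fit vs DMSO.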

[6] = read-out: Monocyte Chemoattractant Protein-1 (MCP1), CCL2 (gene 6347); test: BSK_SAg_MCP1: BioMAP Diversity Plus: SAg Assay for Monocyte Chemoattractant Protein-1 (MCP1) Biomarker Activity (AID 2283090)
Summary of the method: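 MCP-1 levels in the endothelial–PBMC SAg co-culture were quantified by ELISA at 24 h post-dosing; both increases and decreases versus DMSO scored. Cytotoxicity monitored by SRB total protein in parallel cultures.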

[7] = read-out: E-selectin (Homo sapiens) (UniProt P16581); test: BSK_SAg_Eselectin: BioMAP Diversity Plus: SAg Assay for Eselectin Biomarker Activity (AID 2283091)
Summary of the method: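 Cell-surface E-selectin is read by ELISA at 24 h in the SAg co-culture of HUVEC and PBMC. Curves are fitted in both directions relative to DMSO. Parallel SRB total-protein staining tracks overt toxicity.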

Measured: AC50

Chain of E-selectin (Homo sapiens) (P16581 whole entry, looked up): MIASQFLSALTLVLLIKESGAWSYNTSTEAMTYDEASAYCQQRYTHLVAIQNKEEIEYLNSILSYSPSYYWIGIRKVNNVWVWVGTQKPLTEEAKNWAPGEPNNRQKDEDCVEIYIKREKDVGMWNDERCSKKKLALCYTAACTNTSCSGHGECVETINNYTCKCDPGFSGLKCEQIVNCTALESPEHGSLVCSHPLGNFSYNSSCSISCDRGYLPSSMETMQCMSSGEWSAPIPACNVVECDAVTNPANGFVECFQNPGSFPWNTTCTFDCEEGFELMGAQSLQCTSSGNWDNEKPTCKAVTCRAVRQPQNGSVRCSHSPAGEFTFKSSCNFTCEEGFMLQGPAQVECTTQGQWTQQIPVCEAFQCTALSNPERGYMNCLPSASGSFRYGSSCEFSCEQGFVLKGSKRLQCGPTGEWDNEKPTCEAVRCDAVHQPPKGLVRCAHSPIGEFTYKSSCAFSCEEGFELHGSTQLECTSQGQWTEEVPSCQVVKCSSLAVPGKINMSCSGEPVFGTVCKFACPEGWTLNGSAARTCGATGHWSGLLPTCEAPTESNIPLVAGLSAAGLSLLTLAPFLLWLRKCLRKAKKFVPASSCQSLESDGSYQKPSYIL
Chain of Tumor necrosis factor (Homo sapiens) (P01375 whole entry, looked up): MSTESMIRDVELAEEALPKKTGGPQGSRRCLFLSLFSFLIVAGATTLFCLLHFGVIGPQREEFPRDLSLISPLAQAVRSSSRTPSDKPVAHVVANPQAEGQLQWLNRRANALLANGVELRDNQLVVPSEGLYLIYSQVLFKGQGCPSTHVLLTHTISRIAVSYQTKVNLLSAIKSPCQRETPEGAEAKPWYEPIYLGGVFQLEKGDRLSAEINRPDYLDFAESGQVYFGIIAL

O=C(O)C(F)(F)C(F)(F)C(F)(F)C(F)(F)C(F)(F)C(F)(F)C(F)(F)C(F)(F)C(F)(F)C(F)(F)C(F)(F)C(F)(F)C(F)(F)F
inactive: [1] | [2] | [3] | [4] | [5] | CD38, CD38 (gene 952) | CD40, CD40 (gene 958) | CD69, CD69 (gene 969) | [6] | [7]
active: CD40, CD40 (gene 958) 0.869 µM

O=C(O)C(F)(F)C(F)(F)C(F)(F)C(F)(F)C(F)(F)C(F)(F)C(F)(F)C(F)(F)C(F)(F)C(F)F
inactive: [2] | [4] | [7]
active: [1] 42.6 µM and 48.8 µM | [5] 52.5 µM and 46.9 µM | CD38, CD38 (gene 952) 48.3 µM and 46.3 µM | CD40, CD40 (gene 958) 41.9 µM and 44.6 µM | CD69, CD69 (gene 969) 37.6 µM and 47.3 µM | [6] 44.9 µM and 46 µM | [7] 54.2 µM

FC(F)(F)C(F)(F)C(F)(F)N(C(F)(F)C(F)(F)C(F)(F)F)C(F)(F)C(F)(F)C(F)(F)F
not listed: [3]
inactive: all other assays above

FC(F)(F)C(F)(F)C(F)(F)C(F)(F)C(F)(F)C(F)(F)C(F)(F)C(F)(F)F
not listed: [3]
inactive: all other assays above

OCC(F)(F)C(F)(F)C(F)(F)F
not listed: [3]
inactive: all other assays above

O=C(O)C(F)(F)C(F)(F)C(F)(F)C(F)(F)C(F)(F)C(F)(F)C(F)(F)C(F)(F)C(F)(F)C(F)(F)C(F)(F)C(F)(F)F
active: [2] 20.4 µM and 21.6 µM | CD40, CD40 (gene 958) 21.1 µM and 16.7 µM
inactive: all other assays above

FC(F)(I)C(F)(F)C(F)(F)C(F)(F)I
inactive: [1] | [2] | [4] | [5] | CD38, CD38 (gene 952) | CD40, CD40 (gene 958) | CD69, CD69 (gene 969) | [6] | [7]
active: CD69, CD69 (gene 969) 46.7 µM | [7] 44.1 µM

OCC(F)(F)C(F)(F)C(F)(F)C(F)(F)C(F)(F)C(F)(F)F
active: CD38, CD38 (gene 952) 9.86 µM and 5.95 µM
not listed: [3]
inactive: all other assays above

CCCCCCCOC(=O)c1ccccc1C(=O)OCCCCCCC
not listed: [3]
inactive: all other assays above

O=S(=O)(O)C(F)(F)C(F)(F)C(F)(F)C(F)(F)C(F)(F)C(F)(F)C(F)(F)F
inactive: all assays above

FC(F)(F)C(F)(F)C(F)(F)C(F)(F)C(F)(F)C(F)(F)C(F)(F)I
not listed: [3]
inactive: all other assays above

FC(F)(F)C(F)(F)C(F)(F)C(F)(F)C(F)(F)C(F)(F)CCS
not listed: [3]
inactive: all other assays above

C=C(C)C(=O)OCC(F)(F)C(F)(F)C(F)(F)F
not listed: [3]
inactive: all other assays above

FC(F)(Br)C(F)(F)C(F)(F)C(F)(F)C(F)(F)C(F)(F)Br
not listed: [3]
inactive: all other assays above

C#C[C@]1(O)CC[C@H]2[C@@H]3CCc4cc(OC)ccc4[C@H]3CC[C@@]21C
active: [4] 34.6 µM | CD38, CD38 (gene 952) 27.1 µM | CD69, CD69 (gene 969) 15.2 µM
not listed: [3]
inactive: all other assays above

C=CC(F)(F)C(F)(F)C(F)(F)C(F)(F)C(F)(F)C(F)(F)C(F)(F)C(F)(F)F
not listed: [3]
inactive: all other assays above

CC(=O)Nc1ccc(N=Nc2cc(C)ccc2O)cc1
active: [5] 5.06 µM | CD38, CD38 (gene 952) 7.17 µM | CD69, CD69 (gene 969) 5.73 µM
inactive: all other assays above

O=P(O)(O)OCCC(F)(F)C(F)(F)C(F)(F)C(F)(F)C(F)(F)C(F)(F)F
not listed: [3]
inactive: all other assays above

C=C(C)C(=O)OCCC(F)(F)C(F)(F)C(F)(F)C(F)(F)C(F)(C(F)(F)F)C(F)(F)F
not listed: [3]
inactive: all other assays above

CO[Si](OC)(c1ccccc1)c1ccccc1
inactive: all assays above

C=CC(F)(F)C(F)(F)C(F)(F)C(F)(F)C(F)(F)C(F)(F)C(F)(F)C(F)(F)C=C
not listed: [3]
inactive: all other assays above

O=S(=O)(OCC(F)F)C(F)(F)F
active: CD38, CD38 (gene 952) 0.22 µM
inactive: [1] | [2] | [4] | [5] | CD38, CD38 (gene 952) | CD40, CD40 (gene 958) | CD69, CD69 (gene 969) | [6] | [7]

CCCCOCCOCCOC(=O)CCCCC(=O)OCCOCCOCCCC
active: [4] 5.67 µM
not listed: [3]
inactive: all other assays above

O=C(CC(=O)C(F)(F)C(F)(F)F)C(F)(F)F
not listed: [3]
inactive: all other assays above

COC(=O)CCC(F)(F)C(F)(F)C(F)(F)C(F)(F)F
not listed: [3]
inactive: all other assays above

O=C(O)C(F)(F)C(F)(F)C(F)F
inactive: all assays above

FC(F)(F)C(F)(F)C(F)(F)C(F)(F)CCI
not listed: [3]
inactive: all other assays above

Oc1ccc(Nc2ccccc2)cc1
active: [1] 668 nM | [5] 20 µM | CD38, CD38 (gene 952) 20 µM | CD40, CD40 (gene 958) 8.57 µM | CD69, CD69 (gene 969) 14 µM | [6] 20 µM | [7] 25.1 µM
inactive: [2] | [4]

O=C(Cl)C(F)(F)C(F)(F)C(F)(F)C(F)(F)C(F)(F)C(F)(F)C(F)(F)C(F)(F)F
active: [4] 54.8 µM and 48.8 µM and 47.2 µM | [5] 30 µM and 40.7 µM and 45.5 µM | CD38, CD38 (gene 952) 39.6 µM and 30 µM | CD40, CD40 (gene 958) 30 µM and 48.9 µM | CD69, CD69 (gene 969) 24.5 µM and 30 µM and 43.1 µM | [6] 44.8 µM and 43.8 µM
inactive: [1] | [2] | CD38, CD38 (gene 952) | CD40, CD40 (gene 958) | [6] | [7]

CCCCCCCCCCCCCCCC[N+](C)(C)Cc1ccccc1
active: [2] 1.74 µM | [4] 3.79 µM | [5] 3.77 µM | CD38, CD38 (gene 952) 13 µM | CD40, CD40 (gene 958) 14.7 µM | CD69, CD69 (gene 969) 12.4 µM | [6] 2.97 µM | [7] 20 µM
inactive: [1]

FC1CC(F)(F)C(F)(F)C1(F)F (configuration not stated)
not listed: [3]
inactive: all other assays above

Nc1ccc([N+](=O)[O-])cc1O
not listed: [3]
inactive: all other assays above

CCCCCCC(C)OC(=O)CCCCC(=O)OC(C)CCCCCC (configuration not stated)
active: [4] 25.3 µM
not listed: [3]
inactive: all other assays above

C=CC/C=C/C/C=C/C/C=C/C
active: [4] 0.628 µM
not listed: [3]
inactive: all other assays above

CCN(CC)c1ccc2c(C)cc(=O)oc2c1
active: [1] 6520 nM
not listed: [3]
inactive: all other assays above

CCc1ccc(C(c2ccc(CC)cc2)C(Cl)Cl)cc1
active: [1] 158 nM | [2] 20 µM | [4] 29.9 µM | [5] 27.2 µM | CD38, CD38 (gene 952) 27.7 µM | CD40, CD40 (gene 958) 28.9 µM | CD69, CD69 (gene 969) 15.1 µM | [6] 31.8 µM | [7] 26 µM

CS(C)(=O)=O
not listed: [3]
inactive: all other assays above
